“And” between values parts separate entries of the source, which are not always exact repeats. Identical values can stand only once. The source made the active and inactive calls. Entries that show only a call come without a potency. Unless noted, calls come from the whole dose curve.
What was measured:
[1] = molecular target: Estrogen receptor (Homo sapiens) (UniProt P03372); test: qHTS assay for small molecule antagonists of estrogen receptor alpha signaling (AID 588513; active = well fitted curve in the direction sought with a large enough effect in the signal ratio, with a control signal flat, not every such curve was filed as active; inconclusive = small, poorly fitted or top-dose-only effect, or effect the other way, or a change in a side signal; inactive = no such curve, though single readings can be large or run the other way; the % refers to the signal ratio; note: potency is the fitted concentration of half-maximal effect)
Chain of Estrogen receptor (Homo sapiens) (P03372 whole entry, looked up): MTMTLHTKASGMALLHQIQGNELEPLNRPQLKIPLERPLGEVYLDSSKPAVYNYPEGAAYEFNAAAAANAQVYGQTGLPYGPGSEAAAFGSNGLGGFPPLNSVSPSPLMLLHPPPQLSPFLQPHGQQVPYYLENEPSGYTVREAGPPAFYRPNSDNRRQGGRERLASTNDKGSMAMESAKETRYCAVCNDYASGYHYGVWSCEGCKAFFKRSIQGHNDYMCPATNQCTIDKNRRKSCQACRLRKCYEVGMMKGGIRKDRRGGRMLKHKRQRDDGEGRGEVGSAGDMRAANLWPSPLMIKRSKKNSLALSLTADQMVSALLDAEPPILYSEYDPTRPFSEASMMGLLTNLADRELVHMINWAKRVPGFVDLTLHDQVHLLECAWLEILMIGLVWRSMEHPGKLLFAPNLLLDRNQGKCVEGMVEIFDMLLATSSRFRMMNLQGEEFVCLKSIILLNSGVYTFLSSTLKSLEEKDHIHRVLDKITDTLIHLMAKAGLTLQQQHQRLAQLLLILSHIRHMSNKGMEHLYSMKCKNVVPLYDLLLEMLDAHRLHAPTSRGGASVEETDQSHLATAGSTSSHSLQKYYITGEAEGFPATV
Procedure, shortened: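 Beta-lactamase reporter, antagonist mode, HEK 293 GripTite cells; 0.5nM E2 stimulus, 18 h, 37 C; CCF4 dye 2 h RT; fluorescence. IC50 and efficacy from Hill fits, normalized to E2 and DMSO.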

[2] = molecular target: Androgen receptor (Homo sapiens) (UniProt P10275); test: qHTS assay for small molecule antagonists of androgen receptor signaling (AID 588516; active = well fitted curve in the direction sought with a large enough effect in the signal ratio, with a control signal flat, not every such curve was filed as active; inconclusive = small, poorly fitted or top-dose-only effect, or effect the other way, or a change in a side signal; inactive = no such curve, though single readings can be large or run the other way; the % refers to the signal ratio; note: potency is the fitted concentration of half-maximal effect)
Procedure, shortened: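 HEK293 AR-UAS-bla cells, 10% dialyzed FBS medium; cpd titration + R1881 10 nM final, 16 h 37 C; CCF4 2 h RT; FRET ratio; IC50/efficacy via Hill fit.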

[3] = molecular target: Glucocorticoid receptor (Homo sapiens) (UniProt P04150); test: qHTS assay for small molecule agonists of glucocorticoid receptor signaling (AID 588532; active = well fitted curve in the direction sought with a large enough effect in the signal ratio, with a control signal flat; inconclusive = small, poorly fitted or top-dose-only effect, or a change in a side signal; inactive = no such curve, though single readings can be large or run the other way; the % refers to the signal ratio); conditions: HeLa MMTV-bla, beta-lactamase ratio, agonist, 18 h; stronger effect = higher value; percent of dexamethasone control, DMSO zero
Chain of Glucocorticoid receptor (Homo sapiens) (P04150 whole entry, looked up): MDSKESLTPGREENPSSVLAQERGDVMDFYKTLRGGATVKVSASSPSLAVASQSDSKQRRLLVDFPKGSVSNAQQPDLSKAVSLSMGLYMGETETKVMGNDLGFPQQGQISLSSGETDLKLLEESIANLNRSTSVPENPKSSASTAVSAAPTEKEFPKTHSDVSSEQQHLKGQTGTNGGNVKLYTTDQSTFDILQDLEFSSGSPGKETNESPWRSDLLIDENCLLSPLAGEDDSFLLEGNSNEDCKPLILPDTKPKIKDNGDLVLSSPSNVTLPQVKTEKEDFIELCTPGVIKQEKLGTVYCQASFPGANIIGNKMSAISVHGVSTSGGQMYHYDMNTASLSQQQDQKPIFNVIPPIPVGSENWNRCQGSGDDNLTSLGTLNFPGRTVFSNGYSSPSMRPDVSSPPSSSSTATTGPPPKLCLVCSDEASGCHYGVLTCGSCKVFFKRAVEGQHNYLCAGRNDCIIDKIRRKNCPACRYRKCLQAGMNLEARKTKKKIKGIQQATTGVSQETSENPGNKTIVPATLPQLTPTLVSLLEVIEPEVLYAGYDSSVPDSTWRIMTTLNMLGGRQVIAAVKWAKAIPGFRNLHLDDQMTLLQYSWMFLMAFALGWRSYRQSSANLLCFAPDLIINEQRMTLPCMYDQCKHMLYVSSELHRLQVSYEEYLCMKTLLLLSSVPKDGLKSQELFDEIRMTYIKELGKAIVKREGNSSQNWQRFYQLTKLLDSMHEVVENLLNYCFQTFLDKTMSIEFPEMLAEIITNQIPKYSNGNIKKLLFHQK
Procedure, shortened: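 Cells were plated and rested 3-5 h at 37 C, compounds were added in titration and incubated 18 h, then CCF4 substrate was loaded for 2 h at RT before reading blue/green fluorescence. EC50 came from Hill-equation fitting.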

[4] = molecular target: Glucocorticoid receptor (Homo sapiens) (UniProt P04150); test: qHTS assay for small molecule antagonists of glucocorticoid receptor signaling (AID 588533; active = well fitted inhibition curve with a large enough effect in the signal ratio, with a control signal flat, not every such curve was filed as active; inconclusive = small, poorly fitted or top-dose-only effect, or effect the other way, or a change in a side signal; the % refers to the signal ratio; note: potency is the fitted concentration of half-maximal effect)
Procedure, shortened: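 Antagonist-mode qHTS: compound titrations added to GRE-bla HeLa cells, then dexamethasone 2 nM final; 18 h, 37 C. CCF4 FRET fluorescence normalized to dexamethasone and DMSO; IC50 from Hill fit.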

[5] = qHTS assay for small molecule antagonists of peroxisome proliferator-activated receptor delta signaling (AID 588535; active = well fitted inhibition curve with a large enough effect in the signal ratio, with a control signal flat, not every such curve was filed as active; inconclusive = small, poorly fitted or top-dose-only effect, or effect the other way, or a change in a side signal; inactive = no such curve, though single readings can be large or run the other way; the % refers to the signal ratio; note: potency is the fitted concentration of half-maximal effect;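 for max response: cells co-treated with a PPAR-delta agonist as stimulator during compound exposure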); conditions: HEK293T PPARd-UAS-bla, beta-lactamase FRET ratio, 18 h; 460 nm channel
Procedure, shortened: (§1)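 Antagonist-mode beta-lactamase reporter (GeneBLAzer PPAR-delta-UAS-bla) in HEK293T cells, 2% charcoal/dextran FBS, 4000 cells/well. Compound titrations, 18 h at 37 C; CCF4 ratio read, IC50 and efficacy from Hill fits.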

[6] = molecular target: Peroxisome proliferator-activated receptor delta (Homo sapiens) (UniProt Q03181); test: as above
Chain of Peroxisome proliferator-activated receptor delta (Homo sapiens) (Q03181 whole entry, looked up): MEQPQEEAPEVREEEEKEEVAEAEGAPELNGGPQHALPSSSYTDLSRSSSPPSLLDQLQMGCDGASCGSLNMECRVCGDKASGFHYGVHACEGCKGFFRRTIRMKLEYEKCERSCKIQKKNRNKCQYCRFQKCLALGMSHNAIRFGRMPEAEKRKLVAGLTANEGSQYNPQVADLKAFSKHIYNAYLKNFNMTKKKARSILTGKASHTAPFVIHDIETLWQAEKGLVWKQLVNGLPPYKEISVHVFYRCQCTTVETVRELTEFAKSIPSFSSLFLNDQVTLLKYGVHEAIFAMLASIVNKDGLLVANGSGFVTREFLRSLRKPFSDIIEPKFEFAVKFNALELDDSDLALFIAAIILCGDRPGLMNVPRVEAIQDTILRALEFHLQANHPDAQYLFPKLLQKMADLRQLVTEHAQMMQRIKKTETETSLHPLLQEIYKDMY
Procedure, shortened: as §1

[7] = molecular target: Vitamin D3 receptor (Homo sapiens) (UniProt P11473); test: qHTS assay for small molecule antagonists of vitamin D receptor signaling (AID 588541); note: potency is the fitted concentration of half-maximal effect
Chain of Vitamin D3 receptor (Homo sapiens) (P11473 whole entry, looked up): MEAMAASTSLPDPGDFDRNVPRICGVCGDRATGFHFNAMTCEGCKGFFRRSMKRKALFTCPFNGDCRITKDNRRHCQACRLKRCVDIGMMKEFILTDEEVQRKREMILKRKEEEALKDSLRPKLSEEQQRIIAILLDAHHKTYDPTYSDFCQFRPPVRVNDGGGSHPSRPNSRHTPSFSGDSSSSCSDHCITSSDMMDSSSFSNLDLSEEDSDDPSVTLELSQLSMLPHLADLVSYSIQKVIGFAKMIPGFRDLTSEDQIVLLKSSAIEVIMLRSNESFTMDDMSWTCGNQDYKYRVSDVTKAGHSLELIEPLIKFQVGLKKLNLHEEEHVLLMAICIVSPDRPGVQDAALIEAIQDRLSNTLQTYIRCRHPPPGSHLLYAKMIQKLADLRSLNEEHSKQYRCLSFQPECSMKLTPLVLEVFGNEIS
Procedure, shortened: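 VDR-UAS-bla HEK293T cells in 2% charcoal-stripped FBS were stimulated with 1-alpha,25-dihydroxyvitamin D3 (3 nM final) plus compound for 16 h at 37 C. The beta-lactamase CCF4 readout was normalized to 50 nM agonist and DMSO, and Hill fits gave IC50.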

[8] = molecular target: Bile acid receptor (Homo sapiens) (UniProt Q96RI1); test: qHTS assay for small molecule antagonists of farnesoid X receptor signaling (AID 588526)
Chain of Bile acid receptor (Homo sapiens) (Q96RI1 whole entry, looked up): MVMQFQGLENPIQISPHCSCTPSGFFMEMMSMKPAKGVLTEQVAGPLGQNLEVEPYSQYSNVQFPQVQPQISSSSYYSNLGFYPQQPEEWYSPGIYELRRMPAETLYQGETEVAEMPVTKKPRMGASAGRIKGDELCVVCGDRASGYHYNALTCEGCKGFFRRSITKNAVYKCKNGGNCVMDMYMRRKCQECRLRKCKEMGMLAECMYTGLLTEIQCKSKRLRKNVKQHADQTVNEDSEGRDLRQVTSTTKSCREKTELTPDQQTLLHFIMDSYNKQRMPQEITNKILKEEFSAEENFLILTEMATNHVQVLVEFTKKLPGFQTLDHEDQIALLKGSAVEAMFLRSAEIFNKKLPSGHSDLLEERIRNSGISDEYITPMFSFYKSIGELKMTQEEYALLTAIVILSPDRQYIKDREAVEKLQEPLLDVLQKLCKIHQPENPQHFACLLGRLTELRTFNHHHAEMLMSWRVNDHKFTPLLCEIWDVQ
Procedure, shortened: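 Antagonist mode: titrated compounds tested against chenodeoxycholic acid stimulation (normalized to 50 uM CDCA and DMSO) in GeneBLAzer HEK293T cells for 16 h. Beta-lactamase read by CCF4 fluorescence; IC50 from Hill fits.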

[9] = molecular target: Bile acid receptor (Homo sapiens) (UniProt Q96RI1); test: qHTS assay for small molecule agonists of farnesoid X receptor signaling (AID 588527); conditions: HEK293T FXR-UAS-bla, beta-lactamase ratio, 16 h; stronger effect = higher value; note: series mostly up to about 77 µM
Procedure, shortened: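 FXR-UAS-bla HEK293T cells (10% dialyzed FBS) preincubated 5-7 h at 37 C, then compounds at up to 92 uM for 16 h at 37 C. CCF4 beta-lactamase read-out after 2 h RT. Normalized to chenodeoxycholic acid (100 uM) and DMSO; Hill fit gave EC50 and efficacy.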

[10] = molecular target: Peroxisome proliferator-activated receptor gamma (Homo sapiens) (UniProt P37231); test: qHTS assay for small molecule antagonists of peroxisome proliferator-activated receptor gamma signaling (AID 588537; active = well fitted inhibition curve with a large enough effect in the signal ratio, with a control signal flat, not every such curve was filed as active; inconclusive = small, poorly fitted or top-dose-only effect, or effect the other way, or a change in a side signal; the % refers to the signal ratio;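 note: reporter cells co-stimulated with 50 nM rosiglitazone agonist during compound treatment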)
Chain of Peroxisome proliferator-activated receptor gamma (Homo sapiens) (P37231 whole entry, looked up): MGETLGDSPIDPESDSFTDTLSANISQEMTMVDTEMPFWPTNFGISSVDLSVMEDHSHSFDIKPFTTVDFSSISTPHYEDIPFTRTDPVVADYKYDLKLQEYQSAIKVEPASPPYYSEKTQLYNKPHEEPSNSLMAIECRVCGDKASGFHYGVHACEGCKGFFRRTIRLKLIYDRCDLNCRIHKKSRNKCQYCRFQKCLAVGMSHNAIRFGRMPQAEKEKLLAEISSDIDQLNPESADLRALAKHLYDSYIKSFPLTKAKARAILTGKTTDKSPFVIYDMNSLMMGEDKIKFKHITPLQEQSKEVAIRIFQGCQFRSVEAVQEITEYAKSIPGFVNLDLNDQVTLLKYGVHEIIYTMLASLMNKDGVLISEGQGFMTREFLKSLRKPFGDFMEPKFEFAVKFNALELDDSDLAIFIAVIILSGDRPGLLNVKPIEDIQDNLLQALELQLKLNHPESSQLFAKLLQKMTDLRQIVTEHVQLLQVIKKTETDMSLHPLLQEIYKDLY
Procedure, shortened: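 PPARγ-UAS-bla HEK293 cells (3000/well) in 1% charcoal/dextran-stripped FBS are treated with compound, then stimulated with 50 nM rosiglitazone for 16 h at 37 °C. Read-out is CCF4 β-lactamase fluorescence after 2 h at RT. IC50 comes from Hill fits normalised to rosiglitazone and DMSO.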

[11] = molecular target: Vitamin D3 receptor (Homo sapiens) (UniProt P11473); test: qHTS assay for small molecule agonists of vitamin D receptor signaling (AID 588543)
Procedure, shortened: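 β-lactamase reporter, VDR-UAS-bla HEK293T, agonist mode. Cells plated 5 h at 37 °C, compound titration 16 h at 37 °C, CCF4 dye 2 h RT, ratio 460/530 nm. Hill fit → EC50, efficacy vs 50 nM 1α,25-(OH)2D3.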

[12] = qHTS assay for small molecule agonists of retinoid X receptor alpha signaling (AID 588544); conditions: HEK293T RXRa-UAS-bla, beta-lactamase reporter, 18 h; 530 nm emission; note: potency is the fitted concentration of half-maximal effect
[13] = molecular target: Retinoic acid receptor RXR-alpha (Homo sapiens) (UniProt P19793); test: as above
Chain of Retinoic acid receptor RXR-alpha (Homo sapiens) (P19793 whole entry, looked up): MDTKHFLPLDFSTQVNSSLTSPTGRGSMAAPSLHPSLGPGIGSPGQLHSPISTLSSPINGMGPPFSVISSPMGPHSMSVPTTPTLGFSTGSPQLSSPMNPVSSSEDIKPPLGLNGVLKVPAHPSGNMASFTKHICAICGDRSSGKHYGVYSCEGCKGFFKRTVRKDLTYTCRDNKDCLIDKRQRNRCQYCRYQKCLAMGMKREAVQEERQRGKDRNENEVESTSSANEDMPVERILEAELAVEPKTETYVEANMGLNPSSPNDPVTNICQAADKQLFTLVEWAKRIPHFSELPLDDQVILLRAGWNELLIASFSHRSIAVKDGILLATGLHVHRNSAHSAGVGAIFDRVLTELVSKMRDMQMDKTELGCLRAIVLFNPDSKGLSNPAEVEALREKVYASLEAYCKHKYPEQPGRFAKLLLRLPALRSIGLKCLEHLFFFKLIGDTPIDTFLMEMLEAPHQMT

[14] = molecular target: Thyroid hormone receptor beta (Homo sapiens) (UniProt P10828); test: qHTS assay for small molecule agonists of thyroid hormone receptor beta signaling (AID 588545)
Chain of Thyroid hormone receptor beta (Homo sapiens) (P10828 whole entry, looked up): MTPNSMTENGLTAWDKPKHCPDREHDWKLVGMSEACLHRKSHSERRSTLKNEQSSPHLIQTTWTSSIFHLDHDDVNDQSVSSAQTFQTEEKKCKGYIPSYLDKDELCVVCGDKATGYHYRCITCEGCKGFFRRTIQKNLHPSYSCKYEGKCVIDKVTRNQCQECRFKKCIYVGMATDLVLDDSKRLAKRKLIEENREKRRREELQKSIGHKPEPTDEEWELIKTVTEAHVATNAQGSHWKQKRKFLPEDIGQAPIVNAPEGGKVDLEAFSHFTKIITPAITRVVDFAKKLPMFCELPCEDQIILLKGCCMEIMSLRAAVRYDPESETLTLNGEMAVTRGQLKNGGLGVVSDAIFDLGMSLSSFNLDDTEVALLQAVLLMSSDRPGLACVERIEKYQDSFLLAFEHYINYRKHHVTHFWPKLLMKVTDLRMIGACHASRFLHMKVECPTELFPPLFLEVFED
Procedure, shortened: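 Agonist-mode beta-lactamase reporter assay, HEK 293 cells, 2% charcoal/dextran FBS; cells plated 4 hrs, compound 18 hrs at 37 C, CCF4 2 hrs RT. Normalized to 10 nM T3 (100%) and DMSO (0%); Hill fit gives EC50, efficacy.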

[15] = qHTS assay for small molecule antagonists of retinoid X receptor alpha signaling (AID 588546); conditions: HEK293T RXRa-UAS-bla, beta-lactamase ratio, antagonist mode; measured here: W530 green channel, cytotoxicity proxy;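 note: cells stimulated with 9-cis-retinoic acid as agonist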
Procedure, shortened: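 Beta-lactamase reporter inhibition, read as CCF4 fluorescence ratio (ex 405, em 460/530 nm) after 2 h at RT. HEK293T UAS-bla cells, 2500/well, were stimulated with 9-cis-RA at 500 or 100 nM final alongside test compound for 18 h at 37 C.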

[16] = molecular target: Estrogen receptor (Homo sapiens) (UniProt P03372); test: qHTS assay for small molecule agonists of estrogen receptor alpha signaling (AID 588514); note: nearly all actives have a fitted effect of over 70% in size
Procedure, shortened: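 Cells were plated at 5000/well, incubated 4 hrs at 37 C, dosed with compound titration series, incubated 18 hrs at 37 C, loaded with CCF4 dye for 2 hrs at RT, then fluorescence was read.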

[17] = molecular target: Peroxisome proliferator-activated receptor delta (Homo sapiens) (UniProt Q03181); test: qHTS assay for small molecule agonists of peroxisome proliferator-activated receptor delta signaling (AID 588534)
Procedure, shortened: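 Fluorescence from CCF4 substrate cleavage by beta-lactamase reporter, read 2 hrs at RT, measured agonist activity. Compounds were tested with 18 hrs exposure at 37 C. Concentration-response data fitted to Hill equation.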

[18] = molecular target: Peroxisome proliferator-activated receptor gamma (Homo sapiens) (UniProt P37231); test: qHTS assay for small molecule agonists of peroxisome proliferator-activated receptor gamma signaling (AID 588536; active = well fitted curve in the direction sought with a large enough effect in the signal ratio, with a control signal flat, not every such curve was filed as active; inconclusive = small, poorly fitted or top-dose-only effect, or effect the other way, or a change in a side signal; inactive = no such curve, though single readings can be large or run the other way; the % refers to the signal ratio)
Procedure, shortened: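 GeneBLAzer PPAR-gamma-UAS-bla HEK293 cells in 1% charcoal/dextran-treated FBS medium were treated 16 h at 37 C with compounds. Beta-lactamase activity was read by CCF4 ratio (460/530 nm). Response was normalized to 2 uM rosiglitazone (100%) and DMSO, then Hill-fitted for EC50 and efficacy.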

CC(=O)[O][Hg][c]1ccccc1
Potency [1]: 2240 nM [inconclusive] (active)
Potency [2]: 2240 nM (active)
activation [3]: 23.7% (inactive)
Potency [4]: 141 nM (active)
max response [5]: -98.8%
Potency [6]: 2820 nM (active)
Potency [7]: 1.58 µM (active) and 2.51 µM (active)

CS(=O)(=O)c1ccc(C(=O)C2C(=O)CCCC2=O)c([N+](=O)[O-])c1
outcome [8]: inactive
activation [9]: -1.16% (inactive)
activation [3]: 6.35% (inactive)
max response [5]: 30.2%
Potency [6]: inactive
Potency [10]: inactive
Potency [7]: inactive
outcome [11]: inactive
max response [12]: 11.3%
Potency [13]: 17800 nM (active)
outcome [14]: inactive
max response [15]: -0.159%

COCCOCCO
Potency [1]: inactive
outcome [16]: inactive
outcome [17]: inactive
max response [5]: -0.0574%
Potency [6]: inactive
outcome [18]: inactive
Potency [10]: inactive
Potency [7]: inactive
outcome [11]: inactive
max response [12]: 0.722%
Potency [13]: inactive
outcome [14]: inactive
max response [15]: 3.81% and -4.43%

CCCN(CCC)c1c([N+](=O)[O-])cc(S(N)(=O)=O)cc1[N+](=O)[O-]
outcome [16]: inactive
outcome [8]: inactive
activation [9]: -1% (inactive)
activation [3]: -3.33% (inactive)
outcome [17]: inactive
max response [5]: 53.5%
Potency [6]: inactive
outcome [11]: inactive
max response [12]: -0.936%
Potency [13]: inactive
max response [15]: -18.5%

O=C(O)C(Cl)Cl
Potency [1]: inactive
outcome [16]: inactive
activation [3]: -0.327% (inactive)
Potency [4]: inactive
outcome [17]: inactive
max response [5]: -4.92%
Potency [6]: inactive
outcome [18]: inactive
Potency [10]: inactive
max response [12]: -16% and 3.52%
Potency [13]: inactive
outcome [14]: inactive
max response [15]: -11.2% and -3.76%

O=C(O)COc1ccccc1
Potency [1]: inactive
outcome [16]: inactive
activation [3]: -4.12% (inactive)
Potency [4]: inactive
outcome [17]: inactive
max response [5]: 43.8%
Potency [6]: inactive
outcome [18]: inactive
Potency [7]: inactive
outcome [11]: inactive
outcome [14]: inactive
max response [15]: 0.163%

CC(C)(O)C(=O)Nc1ccc([N+](=O)[O-])c(C(F)(F)F)c1
Potency [1]: inactive
outcome [16]: inactive
outcome [11]: inactive
max response [12]: 11.6%
Potency [13]: inactive
outcome [14]: inactive
max response [15]: 15.1%

Nc1ccc(Cl)cc1
Potency [1]: inactive
outcome [16]: inactive
Potency [4]: inactive
outcome [17]: inactive
outcome [14]: inactive
max response [15]: -14.8%

CC(C)Oc1cccc(NC(=O)c2ccccc2C(F)(F)F)c1
outcome [16]: inactive
activation [3]: -4.03% (inactive)
Potency [4]: inactive
outcome [17]: inactive
Potency [7]: inactive
outcome [11]: inactive
outcome [14]: inactive
max response [15]: 0.398%
